For 1 molecule, residual activity results are on record in ChEMBL document CHEMBL2218924, “A broad activity screen in support of a chemogenomic map for kinase signalling research and drug discovery” (Biochem J, 2013).

In experiment [1] the target is Tyrosine-protein kinase SYK (Homo sapiens) (UniProt P43405). The note with it: at 10 µM.
Experiment [2] concerns the target T1, Mitogen-activated protein kinase kinase kinase 7 (Homo sapiens) (UniProt O43318).
T1 sequence (whole entry): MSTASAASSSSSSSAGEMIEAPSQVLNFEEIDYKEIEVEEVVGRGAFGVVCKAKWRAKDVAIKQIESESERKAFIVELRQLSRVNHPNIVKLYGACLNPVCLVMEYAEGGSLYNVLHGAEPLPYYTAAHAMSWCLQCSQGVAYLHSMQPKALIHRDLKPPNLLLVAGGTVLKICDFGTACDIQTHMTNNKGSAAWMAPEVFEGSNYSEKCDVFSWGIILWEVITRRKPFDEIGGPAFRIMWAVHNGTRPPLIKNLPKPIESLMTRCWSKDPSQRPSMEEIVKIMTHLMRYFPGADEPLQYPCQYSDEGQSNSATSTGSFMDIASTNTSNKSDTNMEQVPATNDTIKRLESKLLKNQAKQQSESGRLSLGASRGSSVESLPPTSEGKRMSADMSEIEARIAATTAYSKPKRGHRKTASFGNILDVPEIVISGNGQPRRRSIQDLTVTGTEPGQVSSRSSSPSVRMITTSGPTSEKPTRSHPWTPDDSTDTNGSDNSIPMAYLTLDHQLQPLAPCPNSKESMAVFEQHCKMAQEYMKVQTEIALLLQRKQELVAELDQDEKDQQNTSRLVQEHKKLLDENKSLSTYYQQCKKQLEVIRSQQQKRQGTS
The note with it: at 1 µM.

For experiment [3], the target named is T1, Mitogen-activated protein kinase kinase kinase 7 (Homo sapiens). The note with it: at 10 µM.
In experiment [4] the target is T2, Serine/threonine-protein kinase TAO1 (Homo sapiens) (UniProt Q7L7X3).
T2 sequence (whole entry): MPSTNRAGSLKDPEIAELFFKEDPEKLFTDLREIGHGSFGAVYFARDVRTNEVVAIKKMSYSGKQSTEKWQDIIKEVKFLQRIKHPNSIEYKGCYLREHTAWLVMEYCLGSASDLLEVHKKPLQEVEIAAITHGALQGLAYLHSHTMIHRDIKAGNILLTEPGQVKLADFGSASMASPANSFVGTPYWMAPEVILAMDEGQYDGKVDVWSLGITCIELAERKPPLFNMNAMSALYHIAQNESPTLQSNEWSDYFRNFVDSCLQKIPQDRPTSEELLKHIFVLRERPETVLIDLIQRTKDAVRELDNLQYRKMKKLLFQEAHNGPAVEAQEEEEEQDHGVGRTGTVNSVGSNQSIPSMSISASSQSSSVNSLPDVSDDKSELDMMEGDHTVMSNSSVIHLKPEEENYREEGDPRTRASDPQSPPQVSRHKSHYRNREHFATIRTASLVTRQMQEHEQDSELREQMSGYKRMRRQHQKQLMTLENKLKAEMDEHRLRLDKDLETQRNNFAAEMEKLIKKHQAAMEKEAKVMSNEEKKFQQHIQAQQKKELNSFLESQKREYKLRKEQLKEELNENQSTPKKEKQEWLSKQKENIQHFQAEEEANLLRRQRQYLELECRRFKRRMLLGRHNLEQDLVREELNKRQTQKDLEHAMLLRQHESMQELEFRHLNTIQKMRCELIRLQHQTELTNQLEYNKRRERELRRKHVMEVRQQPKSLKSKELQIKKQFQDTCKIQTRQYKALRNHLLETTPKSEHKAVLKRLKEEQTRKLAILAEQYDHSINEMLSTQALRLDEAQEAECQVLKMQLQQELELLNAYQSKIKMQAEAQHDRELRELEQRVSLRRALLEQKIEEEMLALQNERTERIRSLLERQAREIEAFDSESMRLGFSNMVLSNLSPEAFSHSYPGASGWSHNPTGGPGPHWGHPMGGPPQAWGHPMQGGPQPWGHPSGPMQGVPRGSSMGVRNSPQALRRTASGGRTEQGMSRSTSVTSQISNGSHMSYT
The note with it: at 1 µM.

The target of experiment [5] is T2, Serine/threonine-protein kinase TAO1 (Homo sapiens). The note with it: at 10 µM.
Experiment [6] has as its target T3, Serine/threonine-protein kinase TAO2 (Homo sapiens) (UniProt Q9UL54).
T3 sequence (whole entry): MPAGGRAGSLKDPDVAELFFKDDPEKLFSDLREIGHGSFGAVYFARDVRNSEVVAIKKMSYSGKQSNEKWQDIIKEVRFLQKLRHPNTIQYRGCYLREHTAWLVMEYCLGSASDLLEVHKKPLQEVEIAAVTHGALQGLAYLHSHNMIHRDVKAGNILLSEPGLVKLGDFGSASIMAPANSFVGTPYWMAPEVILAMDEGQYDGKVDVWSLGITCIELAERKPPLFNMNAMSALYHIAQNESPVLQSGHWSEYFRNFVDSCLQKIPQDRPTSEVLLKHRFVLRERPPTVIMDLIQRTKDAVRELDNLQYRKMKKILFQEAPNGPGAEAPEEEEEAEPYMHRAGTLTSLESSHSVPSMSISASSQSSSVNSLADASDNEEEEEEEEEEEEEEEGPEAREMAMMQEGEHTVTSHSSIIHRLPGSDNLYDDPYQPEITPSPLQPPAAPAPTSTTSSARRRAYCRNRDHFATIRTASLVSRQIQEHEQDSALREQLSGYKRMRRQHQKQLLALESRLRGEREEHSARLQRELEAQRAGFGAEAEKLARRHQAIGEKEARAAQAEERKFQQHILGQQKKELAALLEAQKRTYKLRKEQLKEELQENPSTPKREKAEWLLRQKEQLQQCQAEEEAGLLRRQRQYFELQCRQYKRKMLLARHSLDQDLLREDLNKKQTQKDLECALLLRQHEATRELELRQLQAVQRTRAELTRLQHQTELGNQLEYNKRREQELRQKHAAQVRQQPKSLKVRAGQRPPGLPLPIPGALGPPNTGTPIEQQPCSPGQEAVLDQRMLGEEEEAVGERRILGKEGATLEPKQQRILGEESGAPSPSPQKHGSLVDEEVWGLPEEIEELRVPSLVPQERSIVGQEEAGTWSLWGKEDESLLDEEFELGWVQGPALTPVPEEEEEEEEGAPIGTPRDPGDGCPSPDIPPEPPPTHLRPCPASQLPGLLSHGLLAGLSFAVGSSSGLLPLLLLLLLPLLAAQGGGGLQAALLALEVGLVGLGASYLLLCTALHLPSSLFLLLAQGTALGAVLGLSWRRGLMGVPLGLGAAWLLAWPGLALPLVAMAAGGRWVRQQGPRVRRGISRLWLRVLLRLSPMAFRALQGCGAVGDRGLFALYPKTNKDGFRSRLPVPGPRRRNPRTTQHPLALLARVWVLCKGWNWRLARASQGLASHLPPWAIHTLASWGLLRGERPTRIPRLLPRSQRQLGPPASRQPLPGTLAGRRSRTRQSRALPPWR
The note with it: at 1 µM.

In experiment [7] the target is T3, Serine/threonine-protein kinase TAO2 (Homo sapiens). As to conditions: at 10 µM.
Experiment [8] concerns the target T4, Serine/threonine-protein kinase TAO3 (Homo sapiens) (UniProt Q9H2K8).
T4 sequence (whole entry): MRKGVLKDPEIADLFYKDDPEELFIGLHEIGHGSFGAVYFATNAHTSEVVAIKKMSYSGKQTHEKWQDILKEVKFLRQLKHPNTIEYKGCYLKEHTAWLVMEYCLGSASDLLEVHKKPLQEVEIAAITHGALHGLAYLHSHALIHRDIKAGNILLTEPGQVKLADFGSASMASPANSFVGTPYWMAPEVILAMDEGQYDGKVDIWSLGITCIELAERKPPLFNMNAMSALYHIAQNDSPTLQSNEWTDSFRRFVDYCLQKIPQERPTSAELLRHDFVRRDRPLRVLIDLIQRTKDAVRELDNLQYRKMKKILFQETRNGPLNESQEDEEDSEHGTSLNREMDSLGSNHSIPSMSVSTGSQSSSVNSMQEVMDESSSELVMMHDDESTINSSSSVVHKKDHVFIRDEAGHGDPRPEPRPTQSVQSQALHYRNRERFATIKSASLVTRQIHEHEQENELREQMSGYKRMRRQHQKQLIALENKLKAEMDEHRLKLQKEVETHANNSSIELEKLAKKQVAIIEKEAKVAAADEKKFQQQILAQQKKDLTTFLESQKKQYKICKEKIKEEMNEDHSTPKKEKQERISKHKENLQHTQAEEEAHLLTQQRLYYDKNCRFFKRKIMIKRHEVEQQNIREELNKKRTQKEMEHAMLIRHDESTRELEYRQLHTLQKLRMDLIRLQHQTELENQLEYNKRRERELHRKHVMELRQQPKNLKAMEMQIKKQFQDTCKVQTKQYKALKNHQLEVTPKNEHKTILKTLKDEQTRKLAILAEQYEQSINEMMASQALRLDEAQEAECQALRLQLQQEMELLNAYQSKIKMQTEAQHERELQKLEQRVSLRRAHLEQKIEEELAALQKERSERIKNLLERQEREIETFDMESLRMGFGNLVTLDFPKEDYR
The note with it: at 1 µM.

In experiment [9] the target is T4, Serine/threonine-protein kinase TAO3 (Homo sapiens). The note with it: at 10 µM.
Experiment [10] addresses T5, Serine/threonine-protein kinase TBK1 (Homo sapiens) (UniProt Q9UHD2).
T5 sequence (whole entry): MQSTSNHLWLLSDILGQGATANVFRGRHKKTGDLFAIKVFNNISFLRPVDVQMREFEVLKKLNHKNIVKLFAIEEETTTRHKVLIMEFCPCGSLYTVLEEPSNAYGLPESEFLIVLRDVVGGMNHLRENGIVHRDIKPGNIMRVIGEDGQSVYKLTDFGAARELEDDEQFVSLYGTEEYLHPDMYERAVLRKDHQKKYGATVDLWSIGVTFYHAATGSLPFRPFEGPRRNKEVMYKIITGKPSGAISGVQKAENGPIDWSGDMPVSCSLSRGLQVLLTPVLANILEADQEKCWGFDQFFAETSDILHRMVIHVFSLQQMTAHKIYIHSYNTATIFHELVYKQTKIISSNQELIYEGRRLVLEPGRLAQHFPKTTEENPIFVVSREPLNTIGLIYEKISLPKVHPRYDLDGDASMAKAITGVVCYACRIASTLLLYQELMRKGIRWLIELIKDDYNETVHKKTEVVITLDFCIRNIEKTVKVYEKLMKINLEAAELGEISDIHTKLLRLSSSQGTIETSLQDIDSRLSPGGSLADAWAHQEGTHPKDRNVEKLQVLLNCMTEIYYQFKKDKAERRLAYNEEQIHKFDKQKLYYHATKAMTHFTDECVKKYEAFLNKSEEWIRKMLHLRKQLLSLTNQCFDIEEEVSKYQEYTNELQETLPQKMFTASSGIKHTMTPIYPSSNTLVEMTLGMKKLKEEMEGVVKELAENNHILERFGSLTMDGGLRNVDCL
As to conditions: at 1 µM.

Molecules are shown by their SMILES.

For the molecule `CC(C)(C)n1nc(Cc2cccc3ccccc23)c2c(N)ncnc21`, the residual activity in experiment [1] worked out at 71%; in experiment [2], 86%; in experiment [3], 78%; in [4] it was 87%; in [5] it was 50%; in experiment [6], 90%. In addition, the residual activity in experiment [7] stood at 42%; in [8], 92%; in experiment [9] it was 41%; in experiment [10] it was 78%.
